Assay results taken from PubChem BioAssay AID1159580 (chemical genetic matrix, 2015).
The whole screen tested about 5,500 compounds, of which about 2,000 (36%) were called active. Another 18% or so got no clear call; they are omitted. Cut-off read from the data, not from the text of the source: active = normalized growth mostly below about 0.91 (no sharp cut-off); inconclusive = no clear call, values can overlap the other calls; inactive = mostly above about 0.92. The list shows a part of the results.

Assay: chemical genetic growth profiling, strain panel (AID 1159580);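 note: tested at 20 µM; growth read once vehicle control cultures reached saturation at 30 °C; 1 = growth at the plate median or of vehicle wells; lower values mean less growth of the strain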
Conditions: growth OD

Measured: normalized growth

NC(=O)c1cc[n+](CC2=C(C(=O)O)N3C(=O)C(NC(=O)C(c4ccccc4)S(=O)(=O)[O-])C3SC2)cc1 (stereo not given)
inactive: S. cerevisiae deletion strains, locus YJR066W, strain TOR1, stronger effect = lower value 1 | S. cerevisiae deletion strains, locus YKL009W, strain mrt4, stronger effect = lower value 0.991 | S. cerevisiae deletion strains, locus YKL068W, stronger effect = lower value 0.992 | S. cerevisiae deletion strains, locus YKL085W, strain MDH1 (second series), stronger effect = lower value 0.987 | S. cerevisiae deletion strains, locus YKL085W, strain MDH1, stronger effect = lower value 0.987 | S. cerevisiae deletion strains, locus YKL160W, strain elf1, stronger effect = lower value 0.967 | S. cerevisiae deletion strains, locus YKL190W, strain CNB1, stronger effect = lower value 0.996 | S. cerevisiae deletion strains, locus YKR001C, strain vps1, stronger effect = lower value 0.993 | S. cerevisiae deletion strains, locus YKR026C, strain gcn3, stronger effect = lower value 0.96 | S. cerevisiae deletion strains, locus YKR091W, strain srl3, stronger effect = lower value 1.01 | S. cerevisiae deletion strains, locus YLL001W, strain dnm1, stronger effect = lower value 0.961 | S. cerevisiae deletion strains, locus YLL026W, stronger effect = lower value 0.999 | S. cerevisiae deletion strains, locus YLL041C, strain sdh2, stronger effect = lower value 0.978 | S. cerevisiae deletion strains, locus YLR027C, strain aat2, stronger effect = lower value 0.982 | S. cerevisiae deletion strains, locus YLR039C, strain RIC1, stronger effect = lower value 0.986 | S. cerevisiae deletion strains, locus YLR058C, strain SHM2, stronger effect = lower value 0.987 | S. cerevisiae deletion strains, locus YLR102C, strain apc9, stronger effect = lower value 0.992 | S. cerevisiae deletion strains, locus YLR113W, strain HOG1, stronger effect = lower value 1.09 | S. cerevisiae deletion strains, locus YLR221C, strain rsa3, stronger effect = lower value 0.991 | S. cerevisiae deletion strains, locus YLR258W, strain gsy2, stronger effect = lower value 1.01 | S. cerevisiae deletion strains, locus YLR262C, strain YPT6 (second series), stronger effect = lower value 0.983 | S. cerevisiae deletion strains, locus YLR262C, strain YPT6, stronger effect = lower value 0.945 | S. cerevisiae deletion strains, locus YLR268W, strain sec22, stronger effect = lower value 0.981 | S. cerevisiae deletion strains, locus YLR320W, strain mms22, stronger effect = lower value 1.01 | S. cerevisiae deletion strains, locus YLR330W, strain CHS5, stronger effect = lower value 0.982 | S. cerevisiae deletion strains, locus YLR342W, strain FKS1 (second series), stronger effect = lower value 0.959 | S. cerevisiae deletion strains, locus YLR342W, strain FKS1, stronger effect = lower value 0.973 | S. cerevisiae deletion strains, locus YLR357W, strain rsc2, stronger effect = lower value 0.965 | S. cerevisiae deletion strains, locus YLR370C, strain arc18, stronger effect = lower value 1 | S. cerevisiae deletion strains, locus YLR371W, strain rom2, stronger effect = lower value 0.987 | S. cerevisiae deletion strains, locus YLR384C, strain iki3, stronger effect = lower value 0.984 | S. cerevisiae deletion strains, locus YLR418C, strain cdc73, stronger effect = lower value 0.972 | S. cerevisiae deletion strains, locus YML016C, strain PPZ1, stronger effect = lower value 0.982 | S. cerevisiae deletion strains, locus YML032C, strain rad52, stronger effect = lower value 0.989 | S. cerevisiae deletion strains, locus YML120C, strain ndi1, stronger effect = lower value 0.986 | S. cerevisiae deletion strains, locus YML124C, strain tub3, stronger effect = lower value 0.982 | S. cerevisiae deletion strains, locus YMR058W, strain fet3, stronger effect = lower value 0.998 | S. cerevisiae deletion strains, locus YMR078C, strain ctf18, stronger effect = lower value 0.989 | S. cerevisiae deletion strains, locus YMR125W, strain sto1, stronger effect = lower value 0.971 | S. cerevisiae deletion strains, locus YMR129W, stronger effect = lower value 1.01 | S. cerevisiae deletion strains, locus YMR205C, strain PFK2, stronger effect = lower value 1 | S. cerevisiae deletion strains, locus YMR223W, strain ubp8, stronger effect = lower value 0.974 | S. cerevisiae deletion strains, locus YMR231W, strain pep5, stronger effect = lower value 1 | S. cerevisiae deletion strains, locus YMR307W, strain GAS1, stronger effect = lower value 0.883 | S. cerevisiae deletion strains, locus YNL067W, strain RPL9B, stronger effect = lower value 1.02 | S. cerevisiae deletion strains, locus YNL071W, strain lat1, stronger effect = lower value 1.01 | S. cerevisiae deletion strains, locus YNL153C, strain GIM3, stronger effect = lower value 1.04 | S. cerevisiae deletion strains, locus YNL183C, strain NPR1, stronger effect = lower value 0.999 | S. cerevisiae deletion strains, locus YNL209W, strain ssb2, stronger effect = lower value 1.01 | S. cerevisiae deletion strains, locus YNL233W, strain BNI4, stronger effect = lower value 1.01 | S. cerevisiae deletion strains, locus YNL248C, strain rpa49, stronger effect = lower value 0.987 | S. cerevisiae deletion strains, locus YNL250W, strain rad50, stronger effect = lower value 0.975 | S. cerevisiae deletion strains, locus YNL271C, strain bni1, stronger effect = lower value 0.985 | S. cerevisiae deletion strains, locus YNL298W, strain CLA4, stronger effect = lower value 0.988 | S. cerevisiae deletion strains, locus YNL307C, strain MCK1, stronger effect = lower value 0.987 | S. cerevisiae deletion strains, locus YNL322C, strain KRE1 (second series), stronger effect = lower value 0.994 | S. cerevisiae deletion strains, locus YNL322C, strain KRE1, stronger effect = lower value 0.993 | S. cerevisiae deletion strains, locus YNR049C, strain mso1, stronger effect = lower value 0.986 | S. cerevisiae deletion strains, locus YNR052C, strain pop2, stronger effect = lower value 0.991 | S. cerevisiae deletion strains, locus YOL006C, strain TOP1, stronger effect = lower value 1.02 | S. cerevisiae deletion strains, locus YOL012C, strain htz1 1.88 | S. cerevisiae deletion strains, locus YOL147C, strain pex11, stronger effect = lower value 0.983 | S. cerevisiae deletion strains, locus YOR001W, strain rrp6, stronger effect = lower value 0.985 | S. cerevisiae deletion strains, locus YOR061W, strain CKA2, stronger effect = lower value 0.985 | S. cerevisiae deletion strains, locus YOR069W, strain VPS5, stronger effect = lower value 0.987 | S. cerevisiae deletion strains, locus YOR070C, strain gyp1, stronger effect = lower value 1.01 | S. cerevisiae deletion strains, locus YOR080W, strain dia2, stronger effect = lower value 0.982 | S. cerevisiae deletion strains, locus YOR083W, strain WHI5, stronger effect = lower value 0.985 | S. cerevisiae deletion strains, locus YOR106W, strain vam3, stronger effect = lower value 0.992 | S. cerevisiae deletion strains, locus YOR136W, strain idh2, stronger effect = lower value 0.998 | S. cerevisiae deletion strains, locus YOR144C, strain elg1, stronger effect = lower value 0.991 | S. cerevisiae deletion strains, locus YOR184W, strain ser1, stronger effect = lower value 0.98 | S. cerevisiae deletion strains, locus YOR231W, strain MKK1, stronger effect = lower value 1.09 | S. cerevisiae deletion strains, locus YOR265W, strain rbl2, stronger effect = lower value 1 | S. cerevisiae deletion strains, locus YOR270C, strain vph1, stronger effect = lower value 0.93 | S. cerevisiae deletion strains, locus YOR290C, strain snf2, stronger effect = lower value 0.998 | S. cerevisiae deletion strains, locus YOR316C, strain cot1, stronger effect = lower value 0.994 | S. cerevisiae deletion strains, locus YPL051W, strain arl3, stronger effect = lower value 0.987 | S. cerevisiae deletion strains, locus YPL055C, strain LGE1, stronger effect = lower value 1.06 | S. cerevisiae deletion strains, locus YPL078C, strain atp4, stronger effect = lower value 0.962 | S. cerevisiae deletion strains, locus YPL106C, strain sse1, stronger effect = lower value 1.02 | S. cerevisiae deletion strains, locus YPL240C, strain hsp82, stronger effect = lower value 0.987 | S. cerevisiae deletion strains, locus YPL241C, strain CIN2, stronger effect = lower value 0.991 | S. cerevisiae deletion strains, locus YPL256C, strain CLN2, stronger effect = lower value 1.07 | S. cerevisiae deletion strains, locus YPR119W, strain clb2, stronger effect = lower value 0.995 | S. cerevisiae deletion strains, locus YPR141C, strain kar3, stronger effect = lower value 0.98 | S. cerevisiae deletion strains, locus YPR163C, strain tif3, stronger effect = lower value 0.987 | S. cerevisiae deletion strains, locus YPR167C, strain met16, stronger effect = lower value 0.981 | S. cerevisiae deletion strains, strain wtn01, stronger effect = lower value 0.981 | S. cerevisiae strains, strain wild type, stronger effect = lower value 0.995
